# Most compounds without a hit are left out; they make up all but 27% or so of the library.
# CYP2C9 activ – increases human cytochrome P450 2C9 activity | P11712 | recombinant CYP2C9, luciferin-H conversion, luminescence; active compounds read high; factor 1 = untreated enzyme, 0 = blocked | activation factor at 5 µM | hit rate 1.4% among 96,000;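 active = activation factor of 2 or more for CYP2C9 at a 5 µM dose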;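 also: 0 = sulfaphenazole-blocked wells and 1 = vehicle-only wells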
# CYP2C19 activ – increases human CYP2C19 enzyme activity | P33261 | recombinant CYP2C19, luciferin-H EGE luminescence; active compounds read high; 0 = fully inhibited enzyme, 1 = untreated enzyme | activation factor at 5 µM | 96,000 tested, under 10 active | AID 1025;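 active = activation factor of at least 2 at 5 µM in the primary screen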;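 also: 0 = wells with 2.5 mM tranylcypromine and 1 = vehicle-only wells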
# Target sequence (P33261 whole entry, looked up): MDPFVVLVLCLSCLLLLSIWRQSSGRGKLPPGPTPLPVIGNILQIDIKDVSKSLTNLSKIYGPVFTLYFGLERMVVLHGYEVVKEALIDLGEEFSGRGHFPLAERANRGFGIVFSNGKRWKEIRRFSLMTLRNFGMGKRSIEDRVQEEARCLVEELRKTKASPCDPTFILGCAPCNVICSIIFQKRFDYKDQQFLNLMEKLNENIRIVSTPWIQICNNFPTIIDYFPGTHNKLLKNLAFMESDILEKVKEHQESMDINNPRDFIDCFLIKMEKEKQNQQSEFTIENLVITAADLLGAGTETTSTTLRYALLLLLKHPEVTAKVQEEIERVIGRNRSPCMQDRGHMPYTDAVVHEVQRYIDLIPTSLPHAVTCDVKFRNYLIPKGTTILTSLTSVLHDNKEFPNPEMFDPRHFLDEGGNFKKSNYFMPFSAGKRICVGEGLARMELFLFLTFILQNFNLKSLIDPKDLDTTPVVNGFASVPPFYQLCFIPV
# CYP2C19 inh – human CYP2C19 inhibition; P33261; CYP2C19 Supersomes, luciferin-H EGE luminescence, 30 min; inhibition, % at 5 µM; hit rate 21% among 96,000;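 active = CYP2C19 inhibition above a set limit at 5 µM in the primary screen, cut at about 50% in these data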;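 also: plate controls were negative control wells for no effect and 2.5 mM tranylcypromine positive control for full effect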
# EphB4 antag – EphB4-ephrin-B2 interaction antagonism | P54760 | EphB4 LBD / TNYL-RAW-Alexa532 peptide, fluorescence polarization | inhibition, % at 7 µM | hit rate 0.15% among 97,000;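 active = inhibition above the screen-wide mean inhibition plus 3 SD, cut at about 15% in these data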;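 also: 0% = DMSO wells and 100% = excess unlabeled TNYL-RAW peptide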
# CYP2C9 inh – inhibitors of human CYP2C9 | P11712 | CYP2C9 Supersomes, luciferin-H conversion, luminescence | inhibition, % at 5 µM | hit rate 20% among 96,000 | AID 777;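 active = blocking of liver enzyme CYP2C9 beyond about 50% at 5 µM, limit read from the data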
# An asterisk follows results filed as active; nt = no result shown.
SMILES,CYP2C9 activ,CYP2C19 activ,CYP2C19 inh,EphB4 antag,CYP2C9 inh
CC(C)c1nnc(SCC(=O)NCCC2=CCCCC2)n1N,0.4,0.8,17.1,-0.2,60.5*
O=C(CN1CCC(c2nc3ccccc3[nH]2)CC1)NCc1ccc2c(c1)OCO2,0.7,0.9,6.9,-12.4,25.6
O=C(CN1C(=O)c2ccccc2S1(=O)=O)NCCSc1ccccc1,0.4,0.2,79.3*,-3.3,63.5*
Clc1ccc(-c2nnc3cccc(Cl)n23)c(Cl)c1,1,0.6,38.9,5.1,3.8
CC(C)CN(C(=O)COC(=O)c1ccc2c(c1)NC(=O)CS2)C1CCS(=O)(=O)C1 (stereo unspecified),0.9,0.9,5.4,8.2,8.6
COc1ccccc1NC(=O)CN1C(=O)C(C)Oc2ccccc21 (stereo unspecified),0.4,0.2,84.7*,2.8,61.2*
COc1ccc(CC2S/C(=C(\C#N)C(=O)NCc3ccco3)N(c3ccc(C)cc3)C2=O)cc1 (stereo unspecified),1,1,-4.8,3.6,4.5
CC(=O)OC1c2ccccc2C(=O)N1c1ccccc1C (stereo unspecified),1,1,0.2,-4.9,-1.5
COc1cccc(OCc2nc3ccccc3c(=O)n2N)c1,0.9,0.7,30.5,1.6,11.7
O=C(CCCOc1ccccc1)Nc1nnc(C2CCCO2)s1 (stereo unspecified),0.4,0.4,63.8*,-3.4,55.5*
CCn1c(N2CCN(CC(=O)Nc3cccc(C)c3C)CC2)nc2ccccc21,1.3,0.9,11.4,0.1,-25.9
CSc1ccc(CNc2ccc(C)cc2)cc1,0.9,0.1,86.6*,2.3,13.4
CCOc1cc(C2NC(=O)NC(C)=C2C(=O)OC(C)CC)cc(Br)c1O (stereo unspecified),0.7,0.7,28.5,-0.6,31.5
Cc1nnc(NC(=O)CSc2nnnn2Cc2ccccc2)s1,0.1,1,-1.6,6.9,85.9*
CC(C)(C)c1ccc(C(=O)NNC(=O)c2cccc(Br)c2)cc1,1.3,1.1,-11.4,-0.7,-31.2
CCCSC1=C(C#N)C(c2cccnc2)C(C(=O)OCC)=C(c2ccccc2)N1 (stereo unspecified),0.4,0.5,49.4,-5.3,61.7*
CN(C)C(/C=C/Nc1ccc(C#N)cc1)=C(C#N)C#N,0.8,0.4,57.7*,-1.3,24.6
Cc1ccc(-n2nc(C(=O)N3CCOCC3)cc2-c2ccc(Cl)cc2)cc1,0.3,0.8,21.8,5.4,70.7*
N#Cc1nc(COc2ccccc2F)oc1NCCCn1ccnc1,0.1,0,96.6*,0.1,89.6*
COc1ccc(CN(C)C(c2ccccc2)c2nnnn2-c2ccccc2C)c(OC)c1C (stereo unspecified),0.2,0.1,93.9*,-7.8,79.3*
Cc1c(N2C(=O)c3ccc4c5c(ccc(c35)C2=O)CC4)c(=O)n(-c2ccccc2)n1C,1.2,1,2.5,-1.3,-23.1
c1ccc2c(-c3nc(C4CCCCC4)no3)cc(-c3ccncc3)nc2c1,0.2,0.4,57.4*,3.8,80.4*
CCOc1ccc(N/C=C/C(=O)c2ccc3ccccc3c2)c([N+](=O)[O-])c1,2.1*,1,3.7,6.5,-108.2
Cc1nc2nc(C)c(CCC(=O)NCCCN3CCN(c4cccc(Cl)c4)CC3)c(C)n2n1,0.9,1,3.3,5.3,6.6
COc1ccc(N(CC(=O)Nc2ccc(S(=O)(=O)N3CCCCC3)cc2)S(C)(=O)=O)cc1OC,0.5,0.8,18.1,5.2,53.2*
SMILES,CYP2C9 activ,CYP2C19 activ,CYP2C19 inh,EphB4 antag,CYP2C9 inh
O=C1CC(=C(c2ccccc2)c2ccccc2)C(=O)N1CCCCN1CCN(c2ccccc2)CC1,0.3,0.6,44.4,2.7,73.0*
Cc1sc2ncnc(NCc3ccccc3)c2c1C,0.5,0.2,75.2*,-3.4,46.7
CCOC(=O)C1C(=O)C=C(C)C(C(=O)OCC)C1c1ccc(OC)cc1 (stereo unspecified),0.8,0.3,72.6*,-7.3,17.0
O=C(NCc1ccc(F)cc1)c1cc2c(s1)CCCC2,0.5,0.6,36.5,1.2,53.4*
COc1cccc(-c2noc(Cn3nc(C)c([N+](=O)[O-])c3C)n2)c1,0.7,0.4,55.5*,-4.4,31.1
c1ccc(OCCCn2nnc(-c3ccncc3)n2)cc1,nt,nt,nt,5.7,nt
CSc1ccc(-c2nnn(CC(=O)NCc3ccccc3)n2)cc1,0.7,0.7,34.3,2.2,33.3
COc1ccc(S(=O)(=O)NCc2ccccn2)cc1,0.9,0.7,32.2,-1.8,12.0
CCOc1ccccc1NC(=O)CSc1nnc(-c2cnccn2)n1CC,0.5,0.1,87.7*,nt,45.3
CC(C)(C)c1cc(C(F)(F)F)nc(SCCCNC(=O)c2ccco2)n1,0.1,0.1,92.1*,2.8,87.8*
O=C(Nc1ccn(C2CC(OC(=O)c3ccccc3)C(CO)O2)c(=O)n1)c1ccccc1 (stereo unspecified),1,1.1,-8.4,6.2,1.8
